About 60 (0.1%) of roughly 59,000 compounds were called active. No rule for the calls is given here. Shown is part of a subset that was picked to be rich in actives.
assay: qHTS Assay for Spectroscopic Profiling in A488 Spectral Region; conditions: compound autofluorescence; max dye equivalency: Compound Type: qHTS ECL - SigmaAldrich, stronger effect = higher value unless noted; outcome: dye equivalency, Compound Type: qHTS ECL - MLSMR unless noted
Summary of the method: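 Compounds pin-transferred into 100 mM Tris buffer, pH 8.0, incubated 15 min at room temperature, then imaged with 480 nm excitation/540 nm emission filters. Fluorescence converted to Alexa 488 dye-equivalent concentration via an on-plate six-point A488 standard curve.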

Row | Compound | outcome | max dye equivalency
1 | Cc1nn(-c2ccccc2)c2c1C(=O)NC(=O)C(C)(C)C2 | inactive | –
2 | COCCn1c(=O)c(-c2cc(F)cc(F)c2)nc2cnc(N3CCNCC3)nc21 | inactive [dye equivalency, Compound Type: qHTS ECL - Pharmacopeia] | –
3 | Cn1cc(-c2nc3cnc(N4CCNCC4)nc3n(CCc3ccccc3)c2=O)c2ccccc21 | inactive [dye equivalency, Compound Type: qHTS ECL - Pharmacopeia] | –
4 | CCCN1C(=O)C(NS(=O)(=O)c2ccc(N)cc2)(C(F)(F)F)C(C(=O)OC)=C1C (centres undefined) | inactive [dye equivalency, Compound Type: qHTS ECL - DPISMR] | –
5 | Cc1ccc2[nH]c(=O)c(-c3nc4c(C)cccn4c3NCc3ccco3)cc2c1 | inactive | –
6 | Nc1ccc2c3c(cccc13)C(=O)NC2=O | – | 95 nM (active)
7 | COc1cc(OC)cc(C(=O)Nc2ccc(-c3nc4ccccc4o3)c(O)c2)c1 | inactive | –
8 | CN1[C@H]2CC(OC(=O)[C@@H](CO)c3ccccc3)C[C@H]1[C@H]1O[C@H]12 (some centres undefined) | inactive [dye equivalency, Compound Type: qHTS ECL - Prestwick] | –
9 | CN(C)C(=O)c1ccc(-c2cncnc2Nc2ccccc2)cc1 | inactive [dye equivalency, Compound Type: qHTS ECL - Pharmacopeia] | –
10 | Cn1c(=S)c2[nH]c(SCCCc3ccccc3)nc2n(C)c1=O | inactive [dye equivalency, Compound Type: qHTS ECL - NCI] | –
11 | Cc1ccc(-c2nnc(SC(C)C#N)n2N)cc1 (centres undefined) | inactive | –
12 | COc1cc([C@H]2c3cc4c(cc3[C@@H](O[C@@H]3O[C@H]5CO[C@@H](C)O[C@]5(O)C[C@H]3O)[C@@H]3COC(=O)[C@H]23)OCO4)cc(OC)c1O | inactive [dye equivalency, Compound Type: qHTS ECL - SigmaAldrich] | –
13 | O=C1c2ccccc2C(=O)N1c1ccccc1S(=O)C(F)(F)F (centres undefined) | inactive [dye equivalency, Compound Type: qHTS ECL - DPISMR] | –
14 | CCOC(=O)C1(Cc2ccc(O)cc2)NC(c2ccccc2F)C2C(=O)N(C)C(=O)C21 (centres undefined) | inactive | –
15 | O=C(Nc1ccccc1)N(Cc1cccnc1)Cc1ccco1 | inactive [dye equivalency, Compound Type: qHTS ECL - DPISMR] | –
16 | C=CCOc1ccc(C2/C(=C(\O)c3c(C)[nH]c(C(=O)OC)c3C)C(=O)C(=O)N2CCN(C)C)cc1 (centres undefined) | inactive [dye equivalency, Compound Type: qHTS ECL - DPISMR] | –
17 | O=c1cnc2cnc(Nc3ccccc3)nc2n1Cc1ccc(F)cc1 | inactive [dye equivalency, Compound Type: qHTS ECL - Pharmacopeia] | –
18 | Cc1ccc(NC2=NC(c3ccccc3)n3c(nc(C)cc3=O)N2)cc1 (centres undefined) | inactive [dye equivalency, Compound Type: qHTS ECL - DPISMR] | –
19 | CC(C)NC(=O)N1CC[C@@]2(CCCN(C(=O)c3cccc(F)c3)C2)C1 | – | 33 nM [Compound Type: qHTS ECL - Pharmacopeia, stronger effect = higher value] (active)
20 | COc1ccc(OCC(=O)OCCN(C)C)cc1 | inactive | –
21 | Cc1nc2cnc(Oc3cccc(Cl)c3)nc2n(C2CC2)c1=O | inactive [dye equivalency, Compound Type: qHTS ECL - Pharmacopeia] | –
22 | Cc1cnc(CNc2cc(-c3c(C)noc3C)ncn2)cn1 | inactive [dye equivalency, Compound Type: qHTS ECL - Pharmacopeia] | –
23 | CCCc1nc2ccccc2c(=O)n1/N=C/c1ccc(O)c(O)c1 | inactive [dye equivalency, Compound Type: qHTS ECL - DPISMR] | –
24 | COc1ccccc1CNc1cc(-c2ccccc2CN(C)C)ncn1 | inactive [dye equivalency, Compound Type: qHTS ECL - Pharmacopeia] | –
25 | C=CCN(CC=C)C(=O)CN1C(=O)c2ccccc2C1=O | inactive | –

Row | Compound | outcome | max dye equivalency
26 | Cc1noc(C)c1S(=O)(=O)Nc1ccc(C(=O)O)cc1 | inactive [dye equivalency, Compound Type: qHTS ECL - DPISMR] | –
27 | CCOc1cc(S(=O)(=O)NC2CC(C)(C)NC(C)(C)C2)ccc1F | inactive [dye equivalency, Compound Type: qHTS ECL - DPISMR] | –
28 | Cc1ccccc1C(OCC(O)CN1CCCCC1CCO)c1ccccc1 (centres undefined) | inactive | –
29 | Cc1cccc(N2CCN(C(c3ccccc3)c3nnnn3CC3CCCO3)CC2)c1C (centres undefined) | inactive | –
30 | COc1ccccc1CNc1ncncc1-c1cccnc1 | inactive [dye equivalency, Compound Type: qHTS ECL - Pharmacopeia] | –
31 | CC(=O)c1sc2nc(SCC(=O)N3CCCCC3)[nH]c(=O)c2c1C | inactive [dye equivalency, Compound Type: qHTS ECL - DPISMR] | –
32 | Cn1c(=O)c(CCc2ccccc2)nc2cnc(Nc3ccccc3)nc21 | inactive [dye equivalency, Compound Type: qHTS ECL - Pharmacopeia] | –
33 | CCNC(=O)CCc1nc(-c2ccc(C(C)(C)C)cc2)no1 | inactive [dye equivalency, Compound Type: qHTS ECL - DPISMR] | –
34 | O=C(O)C1CCCCC1C(=O)Nc1ccc(Cl)cc1 (centres undefined) | inactive [dye equivalency, Compound Type: qHTS ECL - DPISMR] | –
35 | O=C(c1cccc(F)c1)N1CCC2(CC1)CCN(c1ccccc1)CC2 | inactive [dye equivalency, Compound Type: qHTS ECL - Pharmacopeia] | –
36 | Cc1cc(C)n2nc(C(=O)Oc3ccc4c(c3)OCO4)nc2n1 | inactive | –
37 | Cc1cc(Br)ccc1NC(=O)C1CCCO1 (centres undefined) | inactive [dye equivalency, Compound Type: qHTS ECL - DPISMR] | –
38 | CNC(=O)NCCN1CCCC1=O | inactive | –
39 | Cc1nc2cnc(Nc3ccccc3)nc2n(Cc2ccc(F)cc2)c1=O | inactive [dye equivalency, Compound Type: qHTS ECL - Pharmacopeia] | –
40 | CN(C)c1ncc2nc(-c3ccc(F)cc3)c(=O)n(Cc3ccc(F)cc3)c2n1 | inactive [dye equivalency, Compound Type: qHTS ECL - Pharmacopeia] | –
41 | C=CCn1c(SCn2nnc3ccccc3c2=O)nnc1-c1ccc(Cl)cc1 | inactive [dye equivalency, Compound Type: qHTS ECL - DPISMR] | –
42 | COc1ccc(-n2c(=O)c(C)nc3cnc(N4CCOCC4)nc32)cc1 | inactive [dye equivalency, Compound Type: qHTS ECL - Pharmacopeia] | –
43 | O=C1c2ccncc2C(=O)N1C1CCCCC1 | inactive | –
44 | Cc1ccc(S(=O)(=O)Nc2ccccc2CNc2c(C)n(C)n(-c3ccccc3)c2=O)cc1 | inactive | –
45 | CN(C)C(=O)/N=N\C(=O)N(C)C | inactive [dye equivalency, Compound Type: qHTS ECL - SigmaAldrich] | –
46 | c1n[nH]c(NCc2ccc3c(c2)OCO3)n1 | inactive | –
47 | CCOc1ccc(N=NS(=O)(=O)O)cc1 | inactive [dye equivalency, Compound Type: qHTS ECL - NCI] | –
48 | O=c1c(-c2ccc(F)cc2)nc2cncnc2n1-c1ccccc1 | inactive [dye equivalency, Compound Type: qHTS ECL - Pharmacopeia] | –
49 | Oc1c(C(c2ccccn2)N2CCOCC2)ccc2cccnc12 (centres undefined) | inactive | –

Source: PubChem BioAssay AID591 (National Center for Advancing Translational Sciences (NCATS), 2007)
